From PubChem BioAssay (Tox21)
Several values for one entry are separate records, joined by “and”; a condition that tells them apart may be missing. Identical values can stand only once. Results filed as inconclusive are left out. Where a call stands in place of a potency, no number is given. A structure can be active in one record and inactive in another. Activity calls are given as the source filed them. Unless noted, the call rests on the fitted dose curve; in most records, active means well fitted curve in the direction sought with a large enough effect in the repeat runs; inconclusive means weak or mixed curves; inactive means no such curve, though single readings can be large; an effect the other way counts as inactive or inconclusive.

What was measured:
[1] = qHTS assay to identify small molecule antagonists of the sonic hedgehog signaling (Shh) pathway (AID 1259369; calls by dose curve; further: nearly all actives have a fitted effect of over 45% in size; further: potency means the concentration at half of the fitted maximal effect)
Outline: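 Screening used 3T3Gli1-Luc cells at 2,000 per well, compounds delivered in DMSO, and conditioned medium as agonist stimulus; plates incubated 24hr at 37 C and 5% CO2 before a 30min luciferase step.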

[2] = qHTS assay to identify small molecule agonists of the estrogen receptor beta (ER-beta) signaling pathway - cell viability counter screen (AID 1259380); further: nearly all actives have a fitted effect of over 30% in size; further: potency means the concentration at half of the fitted maximal effect
Outline: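 Viability of ER-beta-UAS-bla HEK293T cells was determined by CellTiter-Glo luminescence following 16 hr treatment with test compounds at 37C.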

[3] = qHTS assay to identify small molecule antagonists of the estrogen receptor beta (ER-beta) signaling pathway - cell viability counter screen (AID 1259382); further: nearly all actives have a fitted effect of over 55% in size; further: potency means the concentration at half of the fitted maximal effect
Outline: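 Tox21 10K library tested in qHTS format on ER-beta-bla HEK293T cells stimulated with 1nM E2; 16 hr treatment at 37C. Same-well CellTiter-Glo luminescence served as the cell viability measure.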

[4] = qHTS assay to identify small molecule agonists or antagonists of the thyroid stimulating hormone receptor (TSHR) signaling pathway - wild type cell line counter screen (AID 1259384; calls by dose curve)
Outline: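 Counter screen in untransfected Hek293: compounds (15-point titration, triplicate) plus phosphodiesterase inhibitor Ro20-1724 added after 18 h plating; 30 min RT. Intracellular cAMP via competitive d2/cryptate immunoassay, 1 h incubation.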

[5] = biological target: Thyrotropin receptor (Homo sapiens) (UniProt P16473); assay: qHTS assay to identify small molecule antagonists of the thyroid stimulating hormone receptor (TSHR) signaling pathway (AID 1259385; calls by dose curve; further: nearly all actives have a fitted effect of over 20% in size; further: potency means the concentration at half of the fitted maximal effect)
Chain of Thyrotropin receptor (Homo sapiens) (P16473 whole entry, looked up): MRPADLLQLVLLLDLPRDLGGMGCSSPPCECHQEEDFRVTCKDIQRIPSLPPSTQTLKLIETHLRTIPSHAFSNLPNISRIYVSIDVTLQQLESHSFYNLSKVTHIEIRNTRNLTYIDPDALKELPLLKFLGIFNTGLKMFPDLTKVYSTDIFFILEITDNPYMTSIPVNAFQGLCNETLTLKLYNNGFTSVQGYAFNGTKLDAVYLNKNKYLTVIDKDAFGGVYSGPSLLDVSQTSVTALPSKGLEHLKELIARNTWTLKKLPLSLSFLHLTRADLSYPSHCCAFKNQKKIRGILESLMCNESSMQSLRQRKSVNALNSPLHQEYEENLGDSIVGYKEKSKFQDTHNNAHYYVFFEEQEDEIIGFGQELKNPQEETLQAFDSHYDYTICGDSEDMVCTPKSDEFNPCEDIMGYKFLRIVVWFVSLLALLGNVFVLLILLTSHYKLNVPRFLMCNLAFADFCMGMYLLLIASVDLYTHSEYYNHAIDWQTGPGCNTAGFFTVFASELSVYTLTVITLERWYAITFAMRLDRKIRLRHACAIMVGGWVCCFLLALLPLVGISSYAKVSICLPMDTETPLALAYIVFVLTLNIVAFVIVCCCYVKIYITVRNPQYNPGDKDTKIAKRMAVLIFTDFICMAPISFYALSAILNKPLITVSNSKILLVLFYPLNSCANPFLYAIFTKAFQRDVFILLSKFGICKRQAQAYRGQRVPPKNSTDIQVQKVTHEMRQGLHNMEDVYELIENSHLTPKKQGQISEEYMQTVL
Outline: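 Antagonist mode: compound-treated TSHR-expressing HEK293 cells were stimulated with 1.5 ng/mL TSH (final) in presence of Ro20-1724 for 30 min at RT. HTRF cAMP detection after 1 h; each compound tested at 15 concentrations, triplicate.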

[6] = qHTS assay to identify small molecule agonists of the estrogen receptor alpha (ER-alpha) signaling pathway in the presence of an antagonist - cell viability counter screen (AID 1259386);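 further: cells exposed to compounds for 22 h at 37 °C before the viability read; nearly all actives have a fitted effect of over 30% in size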; further: potency means the concentration at half of the fitted maximal effect
Outline: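 Fluorescent CellTiter-Fluor viability signal from VM7Luc4E2 cells, with the reagent added during the final hour of a 22hr compound exposure at 37C in the presence of 10.0nM ICI-182,780.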

[7] = biological target: Progesterone receptor (Homo sapiens) (UniProt P06401); assay: qHTS assay to identify small molecule agonists of the progesterone receptor (PR) signaling pathway (AID 1346784; calls by dose curve; further: nearly all actives have a fitted effect of over 30% in size)
Chain of Progesterone receptor (Homo sapiens) (P06401 whole entry, looked up): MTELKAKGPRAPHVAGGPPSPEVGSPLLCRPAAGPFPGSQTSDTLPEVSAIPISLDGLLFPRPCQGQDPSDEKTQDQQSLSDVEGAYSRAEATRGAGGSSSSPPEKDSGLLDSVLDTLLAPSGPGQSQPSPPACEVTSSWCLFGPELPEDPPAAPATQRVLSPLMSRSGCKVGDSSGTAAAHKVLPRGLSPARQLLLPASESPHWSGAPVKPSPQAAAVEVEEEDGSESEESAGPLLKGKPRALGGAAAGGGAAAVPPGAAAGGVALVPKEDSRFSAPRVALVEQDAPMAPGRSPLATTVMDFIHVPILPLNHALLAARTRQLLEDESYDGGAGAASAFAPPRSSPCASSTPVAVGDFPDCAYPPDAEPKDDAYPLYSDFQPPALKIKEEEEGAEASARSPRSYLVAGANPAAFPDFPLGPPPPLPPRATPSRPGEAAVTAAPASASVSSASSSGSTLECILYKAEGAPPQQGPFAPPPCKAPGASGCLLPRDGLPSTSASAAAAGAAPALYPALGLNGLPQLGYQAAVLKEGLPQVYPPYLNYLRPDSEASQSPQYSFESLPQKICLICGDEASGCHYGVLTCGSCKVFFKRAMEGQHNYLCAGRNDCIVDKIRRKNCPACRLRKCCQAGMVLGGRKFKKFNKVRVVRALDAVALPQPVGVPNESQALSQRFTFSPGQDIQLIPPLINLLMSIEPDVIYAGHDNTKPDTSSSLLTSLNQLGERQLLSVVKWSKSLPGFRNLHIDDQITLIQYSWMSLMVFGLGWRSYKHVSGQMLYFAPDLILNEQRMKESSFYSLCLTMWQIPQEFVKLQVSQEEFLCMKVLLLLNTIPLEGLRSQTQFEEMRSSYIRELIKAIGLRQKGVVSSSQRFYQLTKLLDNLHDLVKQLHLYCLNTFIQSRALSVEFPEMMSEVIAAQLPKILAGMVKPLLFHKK
Outline: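 The screen uses PR-UAS-bla HEK 293T cells in charcoal-stripped serum (2%). Compounds are applied for 16 hr at 37C after a 6 hr pre-incubation, and reporter activity is detected with a FRET beta-lactamase substrate after 2 hr at room temperature.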

[8] = biological target: Progesterone receptor (Homo sapiens) (UniProt P06401); assay: qHTS assay to identify small molecule antagonists of the progesterone receptor (PR) signaling pathway (AID 1346795; active means well fitted inhibition curve with a large enough effect in the signal ratio in the repeat runs, not every such curve was filed as active; the % refers to the signal ratio; further: potency means the concentration at half of the fitted maximal effect)
Outline: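 After 6 hr plating at 37C in 2% stripped-serum medium, PR-UAS-bla HEK293T cells got compounds, then 1 nM R5020. Sixteen hours later, LiveBLAzer substrate was applied for 2 hr at room temperature and fluorescence was recorded.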

[9] = qHTS assay to identify small molecule antagonists of the progesterone receptor (PR) signaling pathway - cell viability counter screen (AID 1346798); further: nearly all actives have a fitted effect of over 50% in size; further: potency means the concentration at half of the fitted maximal effect
Outline: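 Viability was determined by ATP-based luminescence (CellTiter-Glo) in PR-UAS-bla HEK293T cells cultured in 2% charcoal-stripped serum and incubated 16 hr with compounds under R5020 stimulation.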

[10] = qHTS assay to identify small molecule antagonists of the TGF-beta/Smad signaling pathway - cell viability counter screen (AID 1346824); further: nearly all actives have a fitted effect of over 50% in size; further: potency means the concentration at half of the fitted maximal effect
Outline: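 Cytotoxicity counter-screen run in the same wells as the beta-lactamase Smad reporter read: CellTiter-Glo luminescence after 30 min at room temperature. HEK 293T SBE-bla cells had 5 hr compound exposure at 37 C with TGF-beta1 (0.25 ng/mL stock).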

[11] = qHTS assay to identify small molecule agonists of the TGF-beta/Smad signaling pathway - cell viability counter screen (AID 1346829); further: nearly all actives have a fitted effect of over 45% in size; further: potency means the concentration at half of the fitted maximal effect
Outline: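 Tox21 qHTS format: SBE-bla HEK 293T cells treated with DMSO-dissolved compounds for 5 hr; CellTiter-Glo luminescence after 30 min at room temperature.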

[12] = qHTS assay to identify small molecule agonists of the TGF-beta/Smad signaling pathway (AID 1346859; active means well fitted activation curve with a large enough effect in the signal ratio in the repeat runs, not every such curve was filed as active; the % refers to the signal ratio; further: series mostly up to about 77 µM)
Outline: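 Dual-wavelength fluorescence (460/530 nm emission) quantified beta-lactamase expression under the Smad binding element in HEK 293T cells following 5 hr compound treatment at 37 C.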

[13] = biological target: Thyrotropin-releasing hormone receptor (Homo sapiens) (UniProt P34981); assay: qHTS assay to identify small molecule agonists of the thyrotropin-releasing hormone receptor (TRHR) signaling pathway (AID 1346891; calls by dose curve; further: series mostly up to about 58 µM)
Chain of Thyrotropin-releasing hormone receptor (Homo sapiens) (P34981 whole entry, looked up): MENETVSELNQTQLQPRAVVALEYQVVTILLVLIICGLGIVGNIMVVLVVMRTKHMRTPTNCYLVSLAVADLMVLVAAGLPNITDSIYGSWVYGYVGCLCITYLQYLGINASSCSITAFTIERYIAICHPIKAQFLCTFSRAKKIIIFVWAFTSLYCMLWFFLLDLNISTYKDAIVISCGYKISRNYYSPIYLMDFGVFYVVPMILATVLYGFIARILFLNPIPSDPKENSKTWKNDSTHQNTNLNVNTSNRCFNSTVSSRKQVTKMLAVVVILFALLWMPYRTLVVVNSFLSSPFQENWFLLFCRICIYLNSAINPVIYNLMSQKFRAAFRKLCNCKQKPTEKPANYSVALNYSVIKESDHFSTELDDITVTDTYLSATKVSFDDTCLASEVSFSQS
Outline: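 Kinetic fluorescence (3 min, 1 s intervals) reported intracellular calcium after compound transfer onto TRHR-Hek293 cells pre-loaded with dye for 2 h at 37 °C.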

[14] = biological target: Estrogen receptor (Homo sapiens) (UniProt P03372); assay: qHTS assay to identify small molecule agonists of the estrogen receptor alpha (ER-alpha) signaling pathway in the presence of an antagonist (AID 1259383; calls by dose curve; further: top concentration of the series differs between compounds; nearly all actives have a fitted effect of over 15% in size)
Chain of Estrogen receptor (Homo sapiens) (P03372 whole entry, looked up): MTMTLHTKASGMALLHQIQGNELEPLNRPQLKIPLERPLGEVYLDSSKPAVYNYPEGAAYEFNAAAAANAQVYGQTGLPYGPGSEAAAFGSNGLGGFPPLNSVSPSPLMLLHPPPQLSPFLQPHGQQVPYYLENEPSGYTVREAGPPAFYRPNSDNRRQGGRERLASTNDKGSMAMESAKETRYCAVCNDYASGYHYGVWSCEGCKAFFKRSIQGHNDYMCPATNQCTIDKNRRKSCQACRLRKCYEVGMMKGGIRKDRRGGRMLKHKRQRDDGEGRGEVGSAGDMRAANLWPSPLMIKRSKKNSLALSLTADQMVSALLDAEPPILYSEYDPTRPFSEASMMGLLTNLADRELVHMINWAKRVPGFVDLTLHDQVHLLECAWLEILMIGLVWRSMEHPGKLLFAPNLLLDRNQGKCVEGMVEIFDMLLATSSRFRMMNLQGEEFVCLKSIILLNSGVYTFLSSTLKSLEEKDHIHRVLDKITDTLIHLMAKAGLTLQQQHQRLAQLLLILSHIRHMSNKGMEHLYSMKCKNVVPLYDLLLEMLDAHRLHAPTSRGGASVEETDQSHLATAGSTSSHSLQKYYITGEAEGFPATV
Outline: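 In VM7Luc4E2 cells, 4,000 per well, compounds at 15 concentrations were co-incubated 22hr at 37C with 10.0nM final ICI-182,780. Luminescence from the stably transfected 4×ERE-luciferase reporter was recorded 30min after ONE-Glo addition.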

[15] = biological target: Thyrotropin-releasing hormone receptor (Homo sapiens) (UniProt P34981); assay: qHTS assay to identify small molecule antagonists of the thyrotropin-releasing hormone receptor (TRHR) signaling pathway (AID 1346877; active means well fitted inhibition curve with a large enough effect in the repeat runs, not every such curve was filed as active; further: potency means the concentration at half of the fitted maximal effect)
Outline: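 In this cell-based calcium flux format, HEK293 cells expressing TRHR received test compound for 5 min before the agonist TRH (1 nM final). Dye loading lasted 2 h at 37 °C.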

[16] = biological target: Estrogen receptor beta (Homo sapiens) (UniProt Q92731); assay: qHTS assay to identify small molecule agonists of the estrogen receptor beta (ER-beta) signaling pathway (AID 1259377; active means well fitted activation curve with a large enough effect in the signal ratio in the repeat runs, not every such curve was filed as active; the % refers to the signal ratio)
Chain of Estrogen receptor beta (Homo sapiens) (Q92731 whole entry, looked up): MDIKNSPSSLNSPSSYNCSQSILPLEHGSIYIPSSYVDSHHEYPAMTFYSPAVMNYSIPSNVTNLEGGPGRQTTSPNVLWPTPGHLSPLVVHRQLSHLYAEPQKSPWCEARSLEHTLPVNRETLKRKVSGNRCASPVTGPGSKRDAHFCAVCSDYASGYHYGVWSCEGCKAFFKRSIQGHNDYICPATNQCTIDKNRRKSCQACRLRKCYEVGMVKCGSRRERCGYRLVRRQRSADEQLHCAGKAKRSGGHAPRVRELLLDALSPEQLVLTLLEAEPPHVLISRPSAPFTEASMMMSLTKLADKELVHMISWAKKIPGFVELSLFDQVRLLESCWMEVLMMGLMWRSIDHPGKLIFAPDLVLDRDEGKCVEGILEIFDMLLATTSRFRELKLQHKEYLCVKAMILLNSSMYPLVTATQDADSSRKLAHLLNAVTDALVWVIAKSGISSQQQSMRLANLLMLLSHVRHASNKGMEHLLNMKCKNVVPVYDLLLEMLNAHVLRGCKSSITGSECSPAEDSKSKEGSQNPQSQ
Outline: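 Measured by fluorescence intensity from a B/G FRET beta-lactamase substrate (2 h, room temperature) in ER-beta-UAS-bla HEK293T cells treated with DMSO-dissolved compounds for 16 hr at 37C and 5% CO2.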

[17] = biological target: Estrogen receptor beta (Homo sapiens) (UniProt Q92731); assay: qHTS assay to identify small molecule antagonists of the estrogen receptor beta (ER-beta) signaling pathway (AID 1259378; active means well fitted inhibition curve with a large enough effect in the signal ratio in the repeat runs, not every such curve was filed as active; the % refers to the signal ratio; further: potency means the concentration at half of the fitted maximal effect)
Outline: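 Antagonist mode: compounds added to beta-lactamase reporter HEK293T ER-beta-UAS cells stimulated with E2 (1nM final), 16 hr at 37C. LiveBLAzer B/G FRET substrate, 2 hours room temperature, fluorescence read-out.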

[18] = qHTS assay to identify small molecule agonists of the androgen receptor (AR) signaling pathway in the presence of an antagonist - cell viability counter screen (AID 1259379); further: nearly all actives have a fitted effect of over 25% in size; further: potency means the concentration at half of the fitted maximal effect
Outline: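 In MDA-kb2 cells (human breast carcinoma, MMTV-luciferase), compounds at 15 concentrations plus 3.0uM nilutamide; 16 hr, 37C, 0% CO2; CellTiter-Fluor fluorescence read for viability.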

[19] = biological target: Androgen receptor (Homo sapiens) (UniProt P10275); assay: qHTS assay to identify small molecule agonists of the androgen receptor (AR) signaling pathway in the presence of an antagonist (AID 1259381; calls by dose curve; further: nearly all actives have a fitted effect of over 15% in size)
Chain of Androgen receptor (Homo sapiens) (P10275 whole entry, looked up): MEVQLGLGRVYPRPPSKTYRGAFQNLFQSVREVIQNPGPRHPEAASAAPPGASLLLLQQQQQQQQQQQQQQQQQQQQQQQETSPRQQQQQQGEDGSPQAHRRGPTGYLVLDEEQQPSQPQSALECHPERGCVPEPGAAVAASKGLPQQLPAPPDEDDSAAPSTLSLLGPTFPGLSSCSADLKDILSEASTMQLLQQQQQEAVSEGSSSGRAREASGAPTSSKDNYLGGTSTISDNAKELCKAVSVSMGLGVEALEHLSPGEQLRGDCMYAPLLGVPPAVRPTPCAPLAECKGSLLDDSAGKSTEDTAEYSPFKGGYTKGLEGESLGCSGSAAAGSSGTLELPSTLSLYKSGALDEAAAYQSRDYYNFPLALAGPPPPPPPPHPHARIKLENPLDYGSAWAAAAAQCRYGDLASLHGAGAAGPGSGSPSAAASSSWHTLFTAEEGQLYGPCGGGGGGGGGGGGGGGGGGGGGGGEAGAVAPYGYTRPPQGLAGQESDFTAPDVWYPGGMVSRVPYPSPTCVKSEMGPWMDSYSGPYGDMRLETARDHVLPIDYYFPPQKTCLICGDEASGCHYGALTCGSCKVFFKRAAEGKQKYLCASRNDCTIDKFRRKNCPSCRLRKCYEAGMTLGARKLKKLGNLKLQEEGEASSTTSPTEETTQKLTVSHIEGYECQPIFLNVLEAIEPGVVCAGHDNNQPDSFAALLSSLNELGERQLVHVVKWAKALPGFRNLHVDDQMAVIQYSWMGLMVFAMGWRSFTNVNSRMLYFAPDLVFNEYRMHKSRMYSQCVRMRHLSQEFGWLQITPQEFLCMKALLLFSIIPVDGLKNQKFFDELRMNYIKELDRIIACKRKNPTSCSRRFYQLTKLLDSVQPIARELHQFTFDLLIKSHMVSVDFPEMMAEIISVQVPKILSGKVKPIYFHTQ
Outline: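 Here, 15-concentration compound series were pin-transferred onto MDA-kb2 MMTV-luciferase cells already dosed with nilutamide (3.0uM final). After 16hr at 37C, ONE-Glo was added and luminescence read 30min later at room temperature.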

[20] = qHTS assay to identify small molecule agonists of the progesterone receptor (PR) signaling pathway - cell viability counter screen (AID 1346799; calls by dose curve; further: nearly all actives have a fitted effect of over 45% in size; further: potency means the concentration at half of the fitted maximal effect)
Outline: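 Viability was scored by ATP luminescence (CellTiter-Glo, 30 min, room temperature) in the same wells used for the reporter readout, after 16 hr compound exposure of PR-UAS-bla HEK293T cells.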

| Compound | Potency [1] | Potency [2] | Potency [3] | Potency [4] | Potency [5] | Potency [6] | Potency [7] | Potency [8] | Potency [9] | Potency [10] | Potency [11] | outcome [12] | Potency [13] | Potency [14] | Potency [15] | Potency [16] | Potency [17] | Potency [18] | Potency [19] | Potency [20] |
| --- | --- | --- | --- | --- | --- | --- | --- | --- | --- | --- | --- | --- | --- | --- | --- | --- | --- | --- | --- | --- |
| CN1C(=O)[C@@H](NC(=O)c2cc3ccccc3[nH]2)N=C(c2ccccc2)c2ccccc21 | inactive | inactive | inactive | inactive | inactive | inactive | inactive | inactive | inactive | inactive | inactive | inactive | inactive | – | – | – | – | – | – | – |
| Nc1ccc(N=Nc2ccccc2)cc1 | 21.7 µM (active) | – | inactive | inactive | – | 30.6 µM (active) | – | – | – | inactive | inactive | inactive | inactive | inactive | inactive | – | – | – | – | – |
| [Cl-].[Cl-].[Cl-].[Yb+3] | inactive | – | inactive | – | – | inactive | – | inactive | – | inactive | inactive | inactive | – | – | – | – | – | – | – | – |
| CCn1cc[n+](C)c1 (tested in a mixture with another compound) | inactive | inactive | inactive | – | – | inactive | inactive | inactive | – | inactive | inactive | inactive | – | – | – | – | – | – | – | – |
| CCOP(=S)(OCC)SC(CCl)N1C(=O)c2ccccc2C1=O (stereo unspecified) | – | inactive | inactive | inactive | – | inactive | inactive | 27.3 µM (active) | – | inactive | inactive | inactive | inactive | – | inactive | inactive | 30.6 µM (active) | inactive | inactive | – |
| CCCCCCCc1ccc(O)cc1 | – | 54.5 µM (active) | 48.6 µM (active) | inactive | inactive | – | inactive | 21.7 µM (active) | inactive | inactive | – | inactive | inactive | inactive | inactive | inactive | 54.5 µM (active) | inactive | inactive | – |
| c1ccc2c(c1)cc1ccc3cccc4ccc2c1c34 | inactive | inactive | inactive | inactive | inactive | – | – | – | – | inactive | inactive | – | inactive | – | inactive | – | – | – | – | inactive |
| CN1CCc2cc(Cl)c(O)cc2[C@H]2c3ccccc3CC[C@@H]21 | inactive | 15 µM (active) | inactive | – | inactive | – | inactive | – | inactive | inactive | – | inactive | – | inactive | – | – | – | – | – | – |
| Cc1nn(-c2cc(NS(C)(=O)=O)c(Cl)cc2Cl)c(=O)n1C(F)F | inactive | inactive | inactive | inactive | inactive | inactive | inactive | inactive | – | inactive | inactive | inactive | inactive | – | inactive | – | – | – | inactive | inactive |
| Cc1ccc2cc3c(ccc4ccccc43)c3c2c1CC3 | inactive | inactive | inactive | inactive | inactive | – | inactive | – | inactive | inactive | – | – | inactive | inactive | inactive | – | – | – | – | inactive |
| O=S(=O)(NS(=O)(=O)C(F)(F)F)C(F)(F)F | 2.43 µM (active) | – | inactive | – | – | – | – | – | inactive | inactive | inactive | inactive | – | – | – | – | – | 19.3 µM (active) | – | inactive |
| ClC1=C(Cl)[C@]2(Cl)[C@H]3[C@H]([C@@H]4C=C[C@H]3C4)[C@@]1(Cl)C2(Cl)Cl | inactive | 61.1 µM (active) | inactive | inactive | inactive | inactive | inactive | 21.7 µM (active) | inactive | inactive | inactive and 49 µM (active) | inactive | inactive | inactive | inactive | – | – | – | – | inactive |
| COC(=O)N(OC)c1ccccc1COc1ccn(-c2ccc(Cl)cc2)n1 | 0.0686 µM (active) | 0.969 µM (active) | inactive | – | inactive | 0.864 µM (active) | inactive | 4.86 µM (active) | – | inactive | inactive | inactive | inactive | inactive | – | – | – | – | – | – |
| O=C(Nc1ccc(F)cc1F)c1cccnc1Oc1cccc(C(F)(F)F)c1 | – | inactive | inactive | – | inactive | inactive | inactive | inactive | – | inactive | inactive | inactive | inactive | – | inactive | inactive | inactive | inactive | – | inactive |
| ClC1(Cl)C2(Cl)C3(Cl)C4(Cl)C(Cl)(Cl)C5(Cl)C3(Cl)C1(Cl)C5(Cl)C24Cl (stereo unspecified) | inactive | – | inactive | inactive | inactive | – | inactive | inactive | inactive | inactive | – | inactive | inactive | inactive | inactive | – | – | – | inactive | – |
| O=[N+]([O-])c1cc(C(F)(F)F)c(Cl)c([N+](=O)[O-])c1Nc1ncc(C(F)(F)F)cc1Cl | 3.86 µM (active) | 6.86 µM (active) | 8.63 µM (active) | – | 61.1 µM (active) | – | – | – | 24.3 µM (active) | 30.9 µM (active) | 43.6 µM (active) | – | inactive | inactive | 15.1 µM (active) | – | – | – | – | 27.3 µM (active) |
| CC(Cc1ccc2c(c1)OCO2)NO (stereo unspecified) | inactive | inactive | inactive | – | inactive | inactive | inactive | inactive | inactive | inactive | – | inactive | inactive | inactive | inactive | – | – | – | – | inactive |
| CCC1(CC)C(=O)N=C(O)NC1=O | – | inactive | inactive | – | – | inactive | inactive | inactive | inactive | inactive | inactive | inactive | inactive | inactive | inactive | inactive | inactive | inactive | – | inactive |
